# Most compounds without a hit are left out; they make up all but 3.3% or so of the library.
# PNC assembly inh: inhibitors of perinucleolar compartment assembly. activity change (PNC), negative = inhibition, % at 10 µM. actives 3.1% (n = 140,000). PC3M PTB-GFP, PNC prevalence imaging, 16 h; active compounds read low;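 active = readout at or below -70, meaning at least 70% loss of cells showing the perinucleolar compartment, a nuclear body marking cancer cells; inconclusive = readout between -30 and a set limit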;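 note: plate controls were DMSO wells for no effect and camptothecin positive control wells for full effect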
#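 Compounds are pinned in duplicate onto adhered PC3M cells stably expressing GFP-tagged PTB and incubated 16 h at 37 C. Cells are then fixed, nuclei stained with Hoechst, and PNC-positive cells counted.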
# IMPase cell inh: IMPase inhibition in cells. AID 901. inhibition (IP1 accumulation), % at 46.1 µM. 120,000 tested, under 10 active. P97697. CHO-M1 cells, IP1 accumulation, HTRF TR-FRET ratio; active = well fitted curve in the direction sought with a large enough effect in the signal ratio, not every such curve was filed as active; inconclusive = small, poorly fitted or top-dose-only effect, or a change in a side signal; inactive = no such curve, though single readings can be large or run the other way; the % refers to the signal ratio;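 note: cells stimulated with carbachol in lithium chloride buffer; plate controls were DMSO basal wells for no effect and reference inhibitor wells for full effect; higher means more IMPase inhibition seen as more IP1 and lower FRET ratio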
# Target sequence (P97697 whole entry, looked up): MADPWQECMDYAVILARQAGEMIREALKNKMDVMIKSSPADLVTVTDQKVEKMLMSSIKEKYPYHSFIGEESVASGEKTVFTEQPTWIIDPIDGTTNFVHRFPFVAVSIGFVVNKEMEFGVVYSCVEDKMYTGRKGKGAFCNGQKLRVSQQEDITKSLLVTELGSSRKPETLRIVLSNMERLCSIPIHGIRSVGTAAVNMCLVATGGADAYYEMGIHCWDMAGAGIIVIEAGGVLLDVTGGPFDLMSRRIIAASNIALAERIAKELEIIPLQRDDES
#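 Carbachol-driven Gq signalling in CHO-M1 cells (2000/well) generates IP1. Compounds that block IMPase raise IP1 and so reduce the FRET signal from Eu-anti-IP1 and d2-IP1 after a 10 min room-temperature lysis.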
# 12-hLO inh: blocks human 12-lipoxygenase activity; P18054; purified 12-hLO, xylenol orange hydroperoxide absorbance; Potency, µM (highest dose often 57.1 µM), for inactives: at the highest dose activity change, negative = inhibition, hits mostly inhibitors; actives 0.12% (n = 150,000); AID 1452; note: potency is the fitted concentration of half-maximal effect; % is set by controls: 0 for no effect and ±100 for the full control effect; nearly all actives have a fitted effect of over 55% in size
#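 Xylenol orange chromogenic assay: hydroperoxide from 12hLO oxidises Fe(II), giving red-shifted Fe(III)-XO absorbance. Conditions: 150 nM enzyme, 40 uM arachidonic acid, 25 mM Hepes pH 7.0, 0.01% Triton X-100, 30 min, room temperature.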
# HTT ATP protect: Huntington cell model cytoprotection by ATP luminescence; Potency, µM (titrated, usually from 56.4 µM), without a hit: cytoprotection (ATP increase), usual class: activators; actives 0.14% (n = 230,000); PC12 HTT-Q103 induced, cytoprotection, ATP luminescence, 40 h; note: potency is the fitted concentration of half-maximal effect; % of control where 0% means no effect; nearly all actives have a fitted effect of over 45% in size
#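 Compounds were screened for protection of PC12 cells against cell death after tebufenozide induction (100 nM final) of mutant Huntingtin exon 1 (Q103) fused to GFP.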
# HttQ103 aggreg: mutant huntingtin aggregation inhibition. PC12 HttQ103-GFP aggregates, Acumen cytometry, 40 h. actives 1.1% (n = 220,000). Potency, µM (series often up to 46.1 µM), for the others: top-dose activity change, negative = inhibition, hits mostly inhibitors; note: potency is the fitted concentration of half-maximal effect; % is set by controls: 0 for no effect and ±100 for the full control effect; nearly all actives have a fitted effect of over 60% in size
#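 Aggregate formation scored by laser-scanning cytometer (488 excitation, 500–530 emission) in lysed PC12 cells expressing Q103-GFP after 100 nM tebufenozide induction; library tested in dose series, with ATPLite reagent added in the multiplex.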
# NPSR antag: blocks cAMP signaling of the human neuropeptide S receptor; Q6W5P4; Potency, µM (series often up to 38.3 µM), without a hit: at the highest dose activity change, negative = inhibition, usual class: inhibitors; actives 1% (n = 220,000); CHO-NPSR cells, cAMP TR-FRET, antagonist mode; note: potency is the fitted concentration of half-maximal effect; % is set by controls: 0 for no effect and ±100 for the full control effect; nearly all actives have a fitted effect of over 50% in size
# Active calls of the source: *; ? = inconclusive; / = no result shown; [ ] = dose if it differs, or a comment. Unless noted, calls come from the whole dose curve; as a rule, active = well fitted curve in the direction sought with a large enough effect; inconclusive = small, poorly fitted or top-dose-only effect, or another doubt; inactive = no such curve, though single readings can be large; an effect the other way counts as inactive or inconclusive.
SMILES,PNC assembly inh,IMPase cell inh,12-hLO inh,HTT ATP protect,HttQ103 aggreg,NPSR antag
C#CCOCCOCCOCCNc1nc(N2CCN(C(=O)[C@H]([C@@H](C)CC)n3cc([C@@H](N)Cc4ccc(O)cc4)nn3)CC2)nc(N2CCN(C(=O)[C@H](CCCCN)n3cc([C@@H](N)CO)nn3)CC2)n1,/,/,/,2%[10 µM],10%[9.22 µM],-15%
COc1cccc(CNc2cccc3cccnc23)c1O,-94*,4,-23%,8%[1.9 µM],?,22%[46.1 µM]
O=C1C(Cl)=C(NC2CCc3ccccc32)C(=O)c2ncccc21 (stereo not drawn),/,/,-4%,-92%,/,/
COCCCn1cnnc1SCc1nc2sc(C(C)=O)c(C)c2c(=O)[nH]1,/,/,/,-10%[10 µM],-3%[9.22 µM],-6%
Cc1cc(Nc2nnnn2-c2ccccc2)n(-c2ccc(Cl)cc2)n1,?,0,?,9%[10 µM],16µM*,-5%[46.1 µM]
CC(/C=N/n1cnnc1)=C\c1ccco1,-100*,-5,1%,18%[10 µM],-3%,-5%[46.1 µM]
COC(=O)c1[nH]c2ccc(C)cc2c1NC(=O)CN1CCN(c2ccccc2)CC1,-22,18,-1%,-76%[0.074 µM],?,-27%[46.1 µM]
COc1cc(NC(=O)C(=O)NNC(=O)C2CCCCC2)c(OC)cc1Cl,-95*,/,0%,/,-13%,-3%
COc1cccc(-n2nnnc2S(C)(=O)=O)c1,?,9,-6%,-120%,2.5µM*,10µM*
O=[N+]([O-])c1cc(S(=O)(=O)NCCN2CCOCC2)ccc1Sc1nnnn1-c1ccccc1,-15,/,-2%,24%[10 µM],4.5µM*,-11%
Cc1noc(C)c1COc1cccc(C(=O)Nc2ccc(OCc3ccccc3)cc2)c1,-18,7,0%,-19%,10%,-25%[46.1 µM]
CN(C)/C=N/C(=S)Nc1ccc(Cl)cc1Cl,/,/,/,-19%[1.9 µM],12%[9.22 µM],-2%
COC(=O)C1=C(N)Oc2cc(C)n(Cc3cccnc3)c(=O)c2C1c1ccccc1OC (stereo not drawn),-86*,?,-3%,1%,8%,-9%[46.1 µM]
CCCNC(=O)NC(=O)c1cnccc1C(F)(F)F,/,/,/,-1%[10 µM],-3%[9.22 µM],-9%[7.67 µM]
C=CCNc1nc2c(c(=O)n(C)c(=O)n2C)n1CCCCCC,-15,2,0%,-42%[10 µM],?,-2%[46.1 µM]
N#CCCN1CCN(C2=NC(=O)C(=C3CCCCC3)S2)CC1,19,-4,-4%,0%[10 µM],5%,20µM*
CC(C)c1ccccc1NC(=S)NCCCn1ccnc1,/,/,/,-25%,-22%,11%
O=C(c1ccc(N2CCCC2=O)cc1)N1CCOCC1,-85*,-3,-2%,7%[10 µM],7%,-6%[46.1 µM]
COc1ccc(Cn2c(SCC(=O)NCc3ccco3)nc3ccsc3c2=O)cc1,5,2,2%,-14%[10 µM],16%,-19%[46.1 µM]
Fc1ccc(Cn2cnc3ccccc32)cc1,37,2,-8%,4%,-5%,-7%[46.1 µM]
CC1=C/C(=N\OS(=O)(=O)c2ccccc2)C(C(C)C)=CC1=O,-16,/,0%,39%[0.074 µM],37%[0.0738 µM],10µM*
Cc1cccc(NC(=O)NCc2ccc3c(c2)cc(C)n3C)c1,-108*,?,12%,-13%[10 µM],10%,30%[46.1 µM]
CCCN1CCCc2cc(CN)ccc21,-20,22,-10%,-16%[10 µM],13µM*,-23%[46.1 µM]
CCCn1c(-c2ccc(F)cc2)nc2c(N3CCN(CCn4ccnc4)CC3)nc(C)nc21,/,/,5%,-40%,/,/
Cc1ccc(C(=O)Cn2c(C(=O)/C=C/c3ccccc3)nc3ccccc32)cc1,66,-5,-1%,-57%,11µM*,?
CCc1nc(NCc2ccccn2)c2oc3ccccc3c2n1,24,13,-4%,-40%[0.074 µM],13µM*,1%[46.1 µM]

# Assay outcomes as filed in PubChem.
